NPR2 activator: human GC-B receptor activators, primary screen, HEK293 GC-B cells, cGMP TR-FRET, EC30 CNP; 0.11% of 370,000 active; activation, % at 10 µM; Atrial natriuretic peptide receptor 2 (Homo sapiens), P20594; 0% at EC30 CNP, 100% saturating CNP;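 active = activation at 10 µM reaching about 35% in either raw or pattern-adjusted values, limit read from the data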
Target sequence (P20594 whole entry, looked up): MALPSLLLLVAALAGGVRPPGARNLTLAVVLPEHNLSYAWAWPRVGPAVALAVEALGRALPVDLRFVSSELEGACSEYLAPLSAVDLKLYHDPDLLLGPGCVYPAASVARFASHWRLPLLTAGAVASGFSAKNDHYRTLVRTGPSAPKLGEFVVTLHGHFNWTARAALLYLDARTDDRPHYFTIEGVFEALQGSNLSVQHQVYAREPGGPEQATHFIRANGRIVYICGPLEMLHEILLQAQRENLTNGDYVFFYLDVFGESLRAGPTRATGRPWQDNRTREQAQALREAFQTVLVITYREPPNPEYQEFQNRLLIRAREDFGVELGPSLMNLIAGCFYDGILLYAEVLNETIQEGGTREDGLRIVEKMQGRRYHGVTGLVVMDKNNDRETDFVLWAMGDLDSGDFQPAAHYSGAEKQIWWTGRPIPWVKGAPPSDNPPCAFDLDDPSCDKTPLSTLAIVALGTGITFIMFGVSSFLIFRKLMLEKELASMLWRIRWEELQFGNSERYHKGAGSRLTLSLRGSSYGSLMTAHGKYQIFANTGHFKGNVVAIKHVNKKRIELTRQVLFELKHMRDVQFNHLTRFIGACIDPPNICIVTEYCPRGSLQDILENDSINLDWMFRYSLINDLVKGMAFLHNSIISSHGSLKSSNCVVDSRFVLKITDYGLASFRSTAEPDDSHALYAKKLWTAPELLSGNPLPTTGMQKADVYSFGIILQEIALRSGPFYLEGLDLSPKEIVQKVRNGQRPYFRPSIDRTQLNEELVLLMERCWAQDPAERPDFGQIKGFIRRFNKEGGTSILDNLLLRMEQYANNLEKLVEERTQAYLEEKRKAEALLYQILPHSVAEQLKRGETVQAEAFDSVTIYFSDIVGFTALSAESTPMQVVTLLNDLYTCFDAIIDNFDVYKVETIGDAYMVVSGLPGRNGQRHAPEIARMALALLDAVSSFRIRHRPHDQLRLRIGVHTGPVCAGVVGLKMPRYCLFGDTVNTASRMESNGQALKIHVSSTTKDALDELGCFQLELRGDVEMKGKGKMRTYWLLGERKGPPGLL
Rev-erbA mod: modulators of Rev-erb alpha DNA binding, primary screen, biochemical, FITC-DNA, fluorescence polarization, uHTS | Nuclear receptor subfamily 1 group D member 1 (Homo sapiens), P20393 | Rev-erbα–FITC-DNA binding, 90 min | activity, % at 10 µM | 0.79% of 370,000 active | AID 1259318, 2017;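 active = activity above about 14%, limit read from the data; passing the limit was not always enough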
V-ATPase pH: regulators of yeast V-ATPase proton pumping, primary screen, pHLuorin cytosolic pH fluorescence; S. cerevisiae; response, % at 10 µM; 0.37% of 350,000 active; AID 504577, 2011; in the data active = response mostly above about 7.3%, no sharp cut-off; inactive = mostly below about 5.4%; note: actives read high
PG9 Ab binder: binders of HIV-1 gp120 antibody PG9, primary screen, biochemical, TR-FRET; inhibition, % at 6.7 µM; HIV-1 gp120 / PG9 antibody interaction; 0.43% of 360,000 active; TR-FRET gp120-PG9 antibody binding; in the data active = inhibition above about 8.5%
GC-A act: GC-A stimulated cGMP production enhancers – HEK293 GC-A cells, cGMP TR-FRET, EC30 ANP, primary screen; Atrial natriuretic peptide receptor 1 (Homo sapiens), P16066; 0% at EC30 ANP, 100% saturating ANP; activation, % at 10 µM; 0.14% of 370,000 active; AID 1671463, 2021; in the data active = activation above about 40%
V-ATPase pH SP: yeast V-ATPase proton pumping modulators, confirmation, S. cerevisiae, pH-sensitive GFP, second cherry-pick. 2% of 980 active. shares compounds with V-ATPase pH. response, % at 10 µM. S. cerevisiae pHLuorin cytosolic pH, V-ATPase proton transport; in the data active = response above about 24%
Hits are given with their value; - = inactive; . = no result given. Sampled rows, rich in hits. Any-hit rate of the full collection: about 1.6%.

SMILES	NPR2 activator	Rev-erbA mod	V-ATPase pH	PG9 Ab binder	GC-A act	V-ATPase pH SP
O=C(CSc1nnc(-c2ccccc2)o1)NC1CC1	-	-	-	-	-	-
Cc1ccccc1C(=O)NC(=S)Nc1ccc(S(=O)(=O)N2CCOCC2)cc1	-	-	9.5	-	-	-
COc1cccc(N2C(=O)c3ccncc3C2=O)c1	-	-	12	-	-	-
N#Cc1cccc(C(=O)OCC(=O)N2CCCc3ccccc32)c1	-	-	9.2	-	-	-
Cc1noc(C)c1C(=O)N1CCCC(C(=O)c2cccc(OC(C)C)c2)C1 (stereo unspecified)	-	-	13	-	-	-
CN1C2=N[C@H](c3ccc(Br)cc3)CC(=O)N2/C(=C\c2ccccc2)[C@@H]1c1ccccc1	-	-	.	.	-	.
O=C1OCCC1Sc1nnc(-c2ccccc2)o1 (stereo unspecified)	-	-	-	-	-	-
O=C(NCCN1CCCC1)c1ccc(Cn2c(=S)[nH]c3cc4c(cc3c2=O)OCO4)cc1	-	-	-	-	-	.
N#CCCn1cc(/C=N/NC(N)=S)c(-c2ccc(Br)cc2)n1	55	-	-	-	-	.
COC(=O)c1sc(NC(=O)CSc2nc3cccnc3n2C2CCCCC2)nc1C	-	-	-	-	-	.
Cc1cc(C)cc(NC(=O)OC2CC3CC2[C@H]2CCCCN2[C@H]3C)c1 (stereo partly specified)	-	-	.	.	-	.
C[C@H](CO)N1C[C@H](C)[C@@H](CN(C)C(=O)Nc2ccc(C(F)(F)F)cc2)Oc2ccc(NS(=O)(=O)c3ccccc3)cc2C1=O	81.5	-	-	-	-	.
C=CCc1ccc(OCCOCCN(C)C)c(OC)c1	-	-	12	-	-	-
CCOC(=O)c1[nH]c2ccc(OC)cc2c1NC(C)=O	-	-	-	-	-	.
CCc1nn(CC(=O)N2CCCCCC2)c(=O)c2cc3ccccc3n12	-	-	13	-	-	-
CC(=O)Nc1ccc(NC(=O)c2ccc(NS(=O)(=O)c3cc(C(C)(C)C)cc(C)c3C)cc2)cc1	-	-	11	-	-	-
Cc1ccc(NC(=O)c2ncn(CCCN3CCN(c4ccccn4)CC3)n2)cc1C	-	-	13	-	-	-
O=[N+]([O-])c1cc([N+](=O)[O-])c(N2CCCCCC2)cc1NCCO	-	-	8.3	-	-	-
COc1ccc(C2C(C(=O)c3ccc(C)o3)=C(O)C(=O)N2Cc2cccnc2)cc1OC (stereo unspecified)	-	-	-	-	-	.
Cc1c(Cl)sn(-c2ccc(Cl)cc2)c1=O	-	-	66	-	-	61
COC(=O)c1[nH]c2cc(OC)ccc2c1NC(=O)c1c(F)cccc1F	-	-	-	-	-	.
O=C(CCC(=O)c1ccc(F)cc1)NCC1(N2CCCCC2)CCCCC1	-	-	-	-	-	-
O=S(=O)(c1ccc(F)cc1)N1CCN(CC(O)COCC2CCCO2)CC1 (stereo unspecified)	-	-	9.8	-	-	-
COc1ccc(CCn2c(C(C)C)nc3c(c(=O)c4ccccc4n3C)c2=O)cc1	.	.	-	.	.	.
O=C(NCC1(N2CCCCC2)CCCCC1)c1ccc(S(=O)(=O)N2CCCC2)cc1	-	-	7.8	-	-	-
SMILES	NPR2 activator	Rev-erbA mod	V-ATPase pH	PG9 Ab binder	GC-A act	V-ATPase pH SP
CCN(CC)C(=O)C1=C(C)N(Cc2ccccc2)C(=O)C(CC(=O)NC2CCCC2)C1 (stereo unspecified)	-	-	7.1	-	-	-
Cc1ccc(C)c(SCC(=O)NC2CCS(=O)(=O)C2)c1 (stereo unspecified)	-	-	12	-	-	-
O=C(Cc1ccccc1)Nc1ccccc1Sc1ccccc1	-	-	-	-	-	.
COc1ccc(C2C3=C(CC(C)(C)CC3=O)Oc3ncn4nc(-c5ccccc5)nc4c32)cc1 (stereo unspecified)	-	-	12	-	-	-
O=C(/C=C/c1cccc(F)c1)Nc1cc(S(=O)(=O)N2CCOCC2)ccc1N1CCCC1	-	-	6.5	-	-	-
CCCC(=O)Nc1ccc2c(c1)C(=O)N(C)[C@H]1CC[C@@H](CC(=O)OC)O[C@@H]1CO2	-	-	.	.	-	.

Screening results: PubChem BioAssay, several laboratories
